Molecules are shown by their SMILES. The whole screen tested about 2,100 compounds, of which about 940 (45%) were called active. Roughly 48% stayed inconclusive and do not appear here. So high a share suggests a set chosen from earlier hits. The list shows a part of the results. Unmarked numbers belong to inactive results. Calls follow the shape of the dose curve; as a rule, active = well fitted inhibition curve with a large enough effect; inconclusive = small, poorly fitted or top-dose-only effect; inactive = no such curve, though single readings can be large or run the other way.
Potency is read from the fitted curve at half-maximal effect.

The assay is described as follows: Confirmatory qHTS for Inhibitors of ATXN expression. Also: nearly all actives have a fitted effect of over 65% in size.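 As to activity change, negative = inhibition: 0% = DMSO vehicle wells and -100% = medium-only wells without cells.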 To be noted: ATXN2-luciferase reporter cells, luminescence, 24 h; series mostly up to 11.5 µM; activity change, negative = inhibition: at the top concentration. From the text:
PI: Daniel Scoles Ph.D. University of Utah School of Medicine, Salt Lake City, Utah MLPCN Grant: NS073009 Spinocerebellar ataxia type 2 (SCA2) is a multisystem neurodegenerative disease caused by a dominantly acting mutation leading to expansion of a polyQ domain in the ataxin-2 protein (ATXN2). SCA2 patients develop progressive ataxia and later lose function in other neuronal systems. Prominent parkinsonian signs develop in some patients. Like many neurodegenerative disorders, no symptomatic or disease-modifying treatments are known. The primary objective of the proposed research is to identify compounds inhibiting ATXN2 expression and to test them for efficacy in SCA2 mouse models. We have developed a cell-based assay paired with an in vivo mouse model using identical luciferase expression constructs. This approach takes advantage of an ATXN2-luciferase transgene, with the luciferase gene flanked by the upstream and downstream portions of the ATXN2 gene. Here we describe a 5-7 dose quantitative high thoroughput screen (qHTS) for compounds lowering ATXN2 expression. We screened the NIH Molecular Libraries Small Molecule Repository (MLSMR) and NCGC's mechanistically annotated (MIPE) and drug repurposing (NPC) collections of compounds for lowering expression of an ATXN2-luciferase reporter in HEK-293 cells. The assay is a multiplexed cell viability assay to ensure target reduction in the absence of cytotoxicity. Secondary qHTS assays included a CMV-luciferase reporter expressed in HEK-293 cells as well as a biochemical assay using recombinant luciferase to detect inhibitors of the reporter enzyme. Compounds that inhibit ATXN2 expression but is not cytotoxic were selected for confirmatory and secondary screens.
PROTOCOL TABLE (as described by Inglese J, Shamu CE and Guy RK. 2007) SEQUENCE No. (e.g., 1, 2, 3, etc.); PARAMETER (e.g., Cells, Incubation, Reagent, etc.); VALUE; DESCRIPTION. 1; Cells; 4 uL; white, solid bottom, 1536-well Greiner assay plate. 2; Incubation; 2 hr; 37 degree C in 5% humidified CO2. 3; Compounds; 23 nL; Kalypsis pintool (Wako USA) equipped with a 1536-well pin head. 4; Incubation; 24 hr; 37 degree C in 5% humidified CO2. 5; Reagent; 1 uL; Gly-Phe-7-Amino-4-trifluoromethylcoumarin. 6; Incubation; 30 min; 37 degree C in 5% humidified CO2. 7; Detection; Fluorescence; ViewLux plate reader (PerkinElmer). 8; Reagent; 3 uL; SteadyGlo luciferase solution (Promega). 9; Incubation; 5 min; room temperature. 10; Detection; Luminescence; ViewLux plate reader (PerkinElmer). NOTES (numbers refer to Sequence numbers above) 1. […] expressing ATXN2-luciferase reporter were suspended in phenol-red free DMEM and dispensed in assay plates using a Multidrop Combi dispenser (Thermo Fisher Scientific). Wells containing medium only were plated on each plate, and values were used to normalize (100% inhibition) in the luciferase and CellTiter-Fluor assays. 2. Assay plates were incubated. Evaporation was prevented by covering assay plates with metal lids containing holes to allow gas diffusion. 3. Compounds were added in a dose response manner with the final concentrations of 57, 11.4, 2.28, 0.46, 0.091, 0.018, 0.0037 uM. Vehicle-only plates, with DMSO being pin-transferred to columns 5-48, were inserted uniformly at the beginning and the end of each library to monitor and record any shifts in assay performance. 5. 125 uM Gly-Phe-7-Amino-4-trifluoromethylcoumarin (MP Biomedicals) working concentration was used at a final concentration of 25 uM. 7. To assess cell viability; the assay plates were read using the ViewLux high-throughput CCD imager (PerkinElmer), wherein single end-point fluorescence measurement was acquired (excitation 405/10; emission 540/25 nm). 8. Detection reagent SteadyGlo Luciferase (Promega) was added to the assay plate. 10. Luminescence is then measured on the ViewLux imager equipped with a clear emission filter using a 2 sec exposure. […]
A general note: In qHTS, concentration-response curves come from the screen itself.
Take `N#Cc1ccccc1NC(=O)C1SC(=Nc2ccccc2)C(C(=O)Nc2ccc(Cl)cc2)=C1N` (stereo not drawn): the “activity change, negative = inhibition” value was -3.14%.
With `COc1cccc(C=NNC(=O)c2ccncc2)c1O`, the Potency is 15.8 µM (active).
As for `C/C(=N\NC(=O)c1cc(C2CC2)nc2ccccc12)c1ccc(O)cc1O`, the Potency was 3.55 µM (active).
Regarding `Cc1ccc(-c2nc3cc(Br)cnc3nc2-c2ccc(C)cc2)cc1`, the “activity change, negative = inhibition” value is -7.66%.
For `COc1cc2[nH]c(=O)n(CCCCCC(=O)N3CC=C(c4ccccc4)CC3)c(=O)c2cc1OC`, the Potency was 3.16 µM (active).
The same measure, in the same setting: the figure for `CN(c1ccccc1)S(=O)(=O)c1ccc(C(=O)Nc2nnc(-c3ccc(F)cc3)o2)cc1` is 15.8 µM (active); for `CCCCCn1c(=N)n(CC(O)COc2ccccc2OC)c2ccccc21` (stereo not drawn) it is 2.51 µM (active); for `O=C(N/N=C\c1c(O)ccc2ccccc12)c1ccc(S(=O)(=O)N2CCCCC2)cc1` it is 0.501 µM (active).
The same measure, in the same setting: the figure for `CN(C)c1cc[n+](CC(=O)c2ccc(-c3ccccc3)cc2)cc1` is 2.24 µM (active).
Same read-out and setting: the figure for `CCCC(=O)NC(c1ccco1)c1cc(Cl)c2cccnc2c1O` (stereo not drawn) is 11.2 µM (active).
Take `O=C(Nc1ccc(Cl)c(Cl)c1)Nc1nnc(CSc2ccccc2)s1`: the Potency was 1.78 µM (active).
For the compound `CCOC(=O)Nc1ccc(N2CCOCC2)c(S(=O)(=O)Nc2ccc(Cl)cc2)c1`, the “activity change, negative = inhibition” value is -19.7%.
In the case of `O=C(Nc1nc(-c2ccccn2)cs1)c1ccccc1-n1cnnn1`, the Potency is 2 µM (active).
For the compound `CCCCNC(=NCc1cccc(C(F)(F)F)c1)Nc1ccccc1`, the Potency was 3.16 µM (active).
`OC(c1ccccc1)(c1nc(-c2ccc3ccccc3c2)cs1)C(F)(F)F` (stereo not drawn): the “activity change, negative = inhibition” value was 26.4%.
For the compound `CCCCn1c2ccc(F)cc2c2nnc(NN)nc21`, the Potency was 28.2 µM (active).
Regarding `Cc1ccc(-c2noc(CCCC(=O)NC3CCCC3)n2)cc1`, the Potency is 7.94 µM (active).
As for `O=C(N/N=C/c1c(O)ccc2ccccc12)c1cccnc1`, the Potency was 3.16 µM (active).
With `COc1ccccc1-c1cc(NC=O)c2ncc(-c3ccc(F)cc3)n2c1`, the Potency is 22.4 µM (active).
In the case of `CCOC(=O)N(C)c1c(CC)nc2c(OCc3ccccc3OC)cccn12`, the “activity change, negative = inhibition” value was -25.4% [at 57.5 µM].
`Cc1[nH]c2ccccc2c1C1=NNC(=Nc2ccc(F)cc2)SC1`: the Potency was 31.6 µM (active).
On to `Fc1ccc2[nH]c3c(NCc4ccccc4)ncnc3c2c1`, for which the Potency is 1.12 µM (active).
In the case of `O=C(NNC(=O)C12CC3CC(CC(C3)C1)C2)c1ccccn1`, the Potency was 8.91 µM (active).
As for `CCN1CCN(C(=S)c2ccc(-c3ccccc3)cc2)CC1`, the Potency was 1.58 µM (active).
Still for that read-out and setting: the figure for `OC(c1cc(F)cc(Cl)c1)c1ncc(-c2cccc(C(F)(F)F)c2)[nH]1` (stereo not drawn) is 3.16 µM (active); for `CC1(C)Cc2ccccc2C(NNC(=O)c2ccccn2)=N1` it is 15.8 µM (active); for `COc1cccc(/C=N/NC(=O)c2cc3c(OC)cccc3[nH]2)c1O` it is 2.24 µM (active).
Turning to `O=C(O)CSc1cc(NS(=O)(=O)c2cccc([N+](=O)[O-])c2)c2ccccc2c1O`, the Potency was 3.16 µM (active).
With `COC(=O)Cc1[nH]n(-c2nc3ccccc3s2)c(=O)c1C(C)=Nc1ccc(C)cc1`, the “activity change, negative = inhibition” value is -90.6% [at 57.5 µM].
`COc1cccc(OCC(=O)Nc2cc(Cl)ccc2Oc2ccccc2)c1`: the “activity change, negative = inhibition” value is -25.3%.
Still for that read-out and setting: the figure for `CN(C)C(=O)c1cccc(-c2cnc3c(NC=O)cc(-c4ccccc4N(C)C)cn23)c1` is -13%.
`CCCCC(=O)NC(c1ccc(Cl)cc1Cl)c1ccc2cccnc2c1O` (stereo not drawn): the Potency is 0.708 µM (active).
For `Cc1cc(C(=O)N/N=C/c2ccc([N+](=O)[O-])s2)n[nH]1`, the Potency is 8.91 µM (active).
Turning to `CCOc1ccc(/C=N/NC(=O)C(O)c2ccccc2)c(O)c1` (stereo not drawn), the Potency was 3.16 µM (active).
The same measure, in the same setting: the figure for `CCCN(CCC)S(=O)(=O)c1ccc(C(=O)Nc2nnc(-c3cc(OC)cc(OC)c3)o2)cc1` is 1.58 µM (active); for `CN1CCN(C(c2ccc(C(F)(F)F)cc2)c2ccc3cccnc3c2O)CC1` (stereo not drawn) it is 7.94 µM (active).
For `COc1ccc(-c2cc(NC=O)c3ncc(-c4cccc(C(=O)NCCN(C)C)c4)n3c2)cc1`, the “activity change, negative = inhibition” value was -22.5% [at 57.5 µM].
Take `NC(=O)N/N=C/c1c(O)ccc2oc3c(c12)CCCC3`: the Potency is 14.1 µM (active).
With `CC(C)(C)S(=O)(=O)/C(C#N)=N/Nc1ccc(Cl)cc1`, the Potency was 20 µM (active).
The same measure, in the same setting: the figure for `O=C(CNC(=O)C1COc2ccccc2O1)N/N=C/c1ccc(O)cc1O` (stereo not drawn) is 2.51 µM (active); for `O=C(N/N=C/c1cc([N+](=O)[O-])ccc1O)c1c[nH]c2ccccc12` it is 17.8 µM (active); for `CN(Cc1cnc2nc(N)nc(N)c2n1)c1ccc(C(=O)NC(CCC(=O)O)C(=O)O)c2ccccc12` (stereo not drawn) it is 0.1 µM (active).
Still for that read-out and setting: the figure for `CN(C)CCNc1ncnc2c1sc1nc(N3CCOCC3)c3c(c12)CC(C)(C)SC3` is 15.8 µM (active); for `O=C(CCCN1C(=O)/C(=C/c2ccccc2Cl)SC1=S)Nc1ccccn1` it is 11.2 µM (active).
Same read-out and setting: the figure for `N#CC1=C(N)N2C(=C(C#N)C1c1cccc(Br)c1)Nc1ccccc12` (stereo not drawn) is 3.16 µM (active).
`Cc1ccc(SC2=C(Sc3ccc(C)cc3)C(=O)c3ccccc3C2=O)cc1`: the “activity change, negative = inhibition” value was 6.96% [at 57.5 µM].
On to `COc1ccc(Cn2cc3c(-c4ccc(F)cc4)nnc-3c3cc(OC)c(OC)cc32)cc1`, for which the Potency is 1.78 µM (active).
On the same count and under the same terms, to `O=C(/C=C/c1ccco1)Oc1cc(Br)cc(/C=N/NC(=O)c2ccccc2O)c1` belongs 0.447 µM (active).
As for `Cc1ccc(S(=O)(=O)NCC(=O)N/N=C/c2ccccc2O)cc1`, the Potency is 3.16 µM (active).
Consider `CCc1ccc(-c2nc(CS(=O)CC(=O)NCc3ccco3)c(C)o2)cc1` (stereo not drawn), for which the Potency is 0.398 µM (active).
Still for that read-out and setting: to `O=C1C=C(Nc2ccccc2O)c2ccccc2C1=O` belongs 12.6 µM (active).
On to `Cc1ccccc1C(=O)N/N=C/c1ccc([N+](=O)[O-])s1`, for which the Potency was 12.6 µM (active).
Take `CN(C)C(=O)c1cccc(-c2cnc3c(NC=O)cc(-c4ccc(F)cc4)cn23)c1`: the “activity change, negative = inhibition” value is -12%.
In the case of `Cc1ccc(O)c(CNCCNCc2cc(C)ccc2O)c1`, the Potency is 14.1 µM (active).
`CC(C)c1ccc2c(c1)C(N1CCNCC1)Cc1ccc(F)cc1S2` (stereo not drawn): the Potency was 28.2 µM (active).
The same measure, in the same setting: to `O=c1c2ccccc2sc2nc(CCl)nn12` belongs 3.16 µM (active).
For the compound `OC(c1ccccc1)(c1nc(-c2cc3ccccc3o2)cs1)C(F)(F)F` (stereo not drawn), the “activity change, negative = inhibition” value is 8.38% [at 57.5 µM].
Turning to `CC1(C(=O)NCc2ccco2)CCN1C(=O)C1(c2ccccc2)CC1` (stereo not drawn), the “activity change, negative = inhibition” value is 2.15%.

For the origin of these results see PubChem BioAssay AID1745848 (National Center for Advancing Translational Sciences (NCATS), 2022).
